# Measured values: PubChem BioAssay (NCATS)
# Active and inactive are the calls of the source. Where a call stands in place of a potency, no number is given. Calls come from the whole dose curve; as a rule, active = well fitted activation curve with a large enough effect; inconclusive = small, poorly fitted or top-dose-only effect; inactive = flat fitted curve, though single readings scatter.
# Test: Cellular Toxicity (caspase-3) HepG2 (AID 654);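 note: cells exposed to compound for 16 hours before reading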
# Conditions: HepG2 caspase-3 activation, luminescence; series mostly up to 92.2 µM
# Source text: NIH Chemical Genomics Center [NCGC]
# NIH Molecular Libraries Screening Centers Network [MLSCN]
# National Institutes of Environmental Health Sciences [NIEHS]
# National Toxicology Program [NTP]
# We have developed a 1536-well cell-based assay for quantitative high throughput screening (qHTS) against a number of cell lines to determine in vitro caspase 3/7 of small molecules. This particular assay uses the HepG2 cell line which is derived from human hepatocellular carcinoma.
# NCGC Assay Protocol Summary:
# The Caspase-Glo 3/7 assay (Promega) is a homogeneous method to measure caspase-3 and caspase-7 activities in cultured cells. The quantitation of caspase 3/7 activity is based on the cleavage of a peptide-aminoluciferin substrate. After caspase cleaves the substrate the free aminoluciferin is liberated and serves as the substrate of luciferase, which generates the light. The luminescent signal is proportional to amount of caspase 3/7 activity present.
# Using the Caspase-Glo 3/7 assay, the amount of caspase 3/7 activity was measured in the HepG2 cell line with complete culture medium following compound treatment for 16 hours. The assay was performed in opaque white 1536-well plates. In the screen, tamoxifen and doxorubicin were used as positive controls. Library compounds were measured for their ability to cause the activation of caspase 3/7 in the cell line, as reflected by an increase in luminescence signal, in a concentration-dependent manner. Data were normalized to the controls for basal activity (DMSO only) and 100% stimulation (100 uM tamoxifen). AC50 values were determined from concentration-response data modeled with the standard Hill equation.
# qHTS protocol for caspase 3/7 assay in HepG2 cells
# [Step] [Parameter] [Value] [Description]
# 1. Reagent; 5 uL; 1500 HepG2 cells/well
# 2. Time; 5 hr; 37 °C incubation
# 4. Controls; 23 nL; Tamoxifen 0.23 uM to 100 uM & Doxorubicin 7.0 pM to 100 uM
# 5. Time; 16 hr; 37 °C incubation
# 6. Reagent; 5 uL; Caspase-Glo 3/7 reagent
# 7. Time; 20 min; Room Temperature
# 8. Detection; Luminescence; Viewlux plate reader
# Keywords: caspase 3/7, apoptosis, HepG2 cell line, luminescence, NTPHTS, NTPHTS_NCGC, NIEHS, EPA, DSSTox, MLSMR, MLSCN, NIH Roadmap, qHTS, NCGC
row,Structure (SMILES),Potency
1,Cc1ccccc1C(=O)O,inactive
2,CCOC(=O)C(C)C(C)=O (stereo not given),inactive
3,Cc1ccc2ncccc2c1,inactive
4,CO[Si](CCCNCCC[Si](OC)(OC)OC)(OC)OC,inactive
5,Nc1cccc2c(=O)[nH][nH]c(=O)c12,inactive
6,C/C(C=O)=C/c1ccccc1,inactive
7,Cc1cc(C(=O)O)ccc1[N+](=O)[O-],inactive
8,CCc1ccccc1,inactive
9,CC(=O)OCCC(C)C,inactive
10,CC(=O)c1cccc([N+](=O)[O-])c1,inactive
11,CC(C)C=O,inactive
12,C=C(C)C(=O)OCCCCCCCCCC,inactive
13,N#CCc1ccccc1[N+](=O)[O-],inactive
14,CC(C)Nc1ccccc1,inactive
15,Cc1ccc(C)c([N+](=O)[O-])c1,inactive
16,O=C1CCC(=O)O1,inactive
17,BrC/C=C/CBr,inactive
18,O=C(Cl)c1c(Cl)cccc1Cl,inactive
19,O=Cc1ccc(C(=O)O)cc1,inactive
20,O=C1OC(=O)c2c(Br)c(Br)c(Br)c(Br)c21,inactive

row,Structure (SMILES),Potency
1,Cc1ccc2cccnc2c1,inactive
2,O=C(O)CN(CC(=O)O)CC(=O)O,inactive
3,CCN(C(=O)N(CC)c1ccccc1)c1ccccc1,inactive
4,CCCOCC(C)O (stereo not given),inactive
5,Cc1c(C(=O)O)cccc1[N+](=O)[O-],inactive
6,CSCCC=O,inactive
7,Cc1cccc([N+](=O)[O-])c1C(=O)O,inactive
8,O=C(O)CNC(=O)c1ccc([N+](=O)[O-])cc1,inactive
9,CCCCC(CC)C(=O)O (stereo not given),inactive
10,O=C(O)c1c(Cl)cccc1Cl,inactive
11,CCCCC(C=O)CC (stereo not given),inactive
12,Cc1ccc(C(=O)O)cc1,inactive
13,CNC(=O)c1ccccc1,inactive
14,CCCCCCC=O,inactive
15,CCNc1cc(O)ccc1C,inactive
16,C1CCOC1,inactive
17,O=c1[nH][nH]c(=O)c2cc([N+](=O)[O-])ccc12,inactive
18,Cc1cc(C)cc(N)c1,inactive
19,CC(C)=CCl,inactive
20,ClC/C=C/CCl,inactive
